Screens (PubChem)
In the library only some 12% were active in any assay of this set; here they are far more common.
Cav32 inh: human Cav3.2 channel inhibition, primary screen; B-score at 10 µM; Cav3.2-expressing cells, Fluo-4 calcium fluorescence FDSS; hits give low values; O95180; actives 4% (n = 100,000);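 active means single-dose well whose peak fluorescence ratio is a statistical outlier from its plate by either plate-standardised score or position-corrected B-score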
PostGolgi yeast: growth inhibition of a yeast mutant, post-Golgi transport screen. post-Golgi transport phenotypic cell assay. inhibition, % at 10 µM. actives 0.9% (n = 98,000). AID 739;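 further: yeast cells grown in 1536-well plates; yeast grown about 18 h at 30C before absorbance read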
D1 allo mod: allosterically modulates the human D1 dopamine receptor. P21728. HEK293 D1, CRE-luciferase, dopamine EC30 potentiation; actives deviate in either direction. B-score at 10 µM. actives 5.9% (n = 58,000). AID 641;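 active means luminescence count or its row- and column-corrected plate score outside the 99.7% band of the plate's sample wells, on either side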
PostGolgi ctrl: growth of the yeast control strain, post-Golgi counter-screen. AID 738. efflux-deficient yeast background strain, growth absorbance A615, 16 h. actives 5% (n = 98,000). inhibition, % at 10 µM
hDAT+cocaine: human DAT dopamine uptake with cocaine, either direction; Q01959; LLC-PK1 hDAT cells, [14C]-dopamine uptake with cocaine IC80; actives deviate in either direction; B-score at 10 µM; actives 1.3% (n = 110,000); AID 449768;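 active means Z score or B-score, a plate-position-corrected score, falls beyond the plate's 99.7% confidence bounds, in either direction; inactive means both scores lie inside the 99.7% bounds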;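 further: scored against the spread of the other compound wells on the same plate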
PLAP activator: human PLAP activation | activation fold at 20 µM | AID 696 | P05187 | actives 1.2% (n = 96,000) | purified PLAP enzyme, luminescent substrate read-out; hits give high values; in the data active means activation fold above about 2
* marks the source's active call; other numbers are inactive results. Unless noted, no stated cut-off is given here; in the data, active means inhibition above about 30%; inactive means the rest.

For Cc1cccc(N(CC(=O)NC2CCCCC2)C(=O)CCCC(=O)Nc2ccccn2)c1 the results were hDAT+cocaine 2.18*.
`CCC(C)(C(=O)NC1CCCCC1)N(Cc1cccs1)C(=O)Cc1cccs1` (stereo not drawn) gave Cav32 inh -7.69*, PostGolgi yeast 1.0, PostGolgi ctrl 23.5, hDAT+cocaine 0.773 and PLAP activator 1.
For CC(C)(C)c1nc(SCC(=O)Nc2nc3c(s2)CCCC3)c2ccccc2n1 the results were Cav32 inh -2.76, PostGolgi yeast -7.7, PostGolgi ctrl 34.2*, hDAT+cocaine 0.0892 and PLAP activator 1.3.
For COc1ccccc1OCCCCN1CCN(c2ccccc2OC)CC1 the results were Cav32 inh 0.672, PostGolgi yeast -1.6, PostGolgi ctrl 4.4, hDAT+cocaine -0.933 and PLAP activator 2.2*.
COc1ccc(Nc2nc(N3CCCCC3)c3ccccc3n2)cc1 was read as Cav32 inh -2.5, PostGolgi yeast 59.2*, PostGolgi ctrl 86.2*, hDAT+cocaine -1.12 and PLAP activator 1.1.
For Cc1ccccc1OC1C(=O)N(Cc2ccc3c(c2)OCO3)C1c1sccc1C (stereo not drawn) the results were Cav32 inh -3.15, PostGolgi yeast -0.8, PostGolgi ctrl 9.3, hDAT+cocaine 0.312 and PLAP activator 0.9.
`O=S(=O)(NC1CC2CCC1C2)c1ccc2c(c1)OCCO2` (stereo not drawn) gave Cav32 inh -0.978, PostGolgi yeast 1.0, D1 allo mod 1.35, PostGolgi ctrl 55.1*, hDAT+cocaine -0.472 and PLAP activator 0.9.
Nc1c2c(nc3ccn(-c4ccccc4)c(=O)c13)CCCCC2 was read as Cav32 inh 0.213, PostGolgi yeast 6.4, D1 allo mod -4.71*, PostGolgi ctrl 4.0, hDAT+cocaine -1.11 and PLAP activator 1.1.
`Cc1nnc(Nc2ccccn2)c2ccccc12` gave PostGolgi yeast -2.3, D1 allo mod -0.886 and PostGolgi ctrl 65.0*.
For O=C(NCC1COc2ccccc2O1)Nc1ccccc1F (stereo not drawn) the results were Cav32 inh -2.66, PostGolgi yeast -8.8, D1 allo mod 1.02, PostGolgi ctrl 1.1, hDAT+cocaine -1.46 and PLAP activator 0.6.
Screening COc1ccc(N/C=C/C(=O)c2sc(-c3ccccc3)nc2C)cc1 returned Cav32 inh -0.352, PostGolgi yeast -8.8, PostGolgi ctrl 6.5, hDAT+cocaine -0.0511 and PLAP activator 1.
Screening CC1CCCCN1c1ncnc2ccccc12 (stereo not drawn) returned Cav32 inh 0.714, PostGolgi yeast 7.0, PostGolgi ctrl -2.1, hDAT+cocaine 0.0823 and PLAP activator 0.8.
CCc1nnc(NC(=O)CCC(=O)N2CCN(CCOc3ccc(C)cc3)CC2)s1 was read as Cav32 inh 0.948, PostGolgi yeast -2.7, PostGolgi ctrl -0.6, hDAT+cocaine -0.716 and PLAP activator 1.5.
For Cc1ccnc2c(N3C(=O)C4C5c6ccccc6C(c6ccccc65)C4C3=O)cccc12 (stereo not drawn) the results were Cav32 inh -3.7, PostGolgi yeast 68.8*, PostGolgi ctrl 74.4*, hDAT+cocaine 1.19 and PLAP activator 1.1.
CC(C)OC(=O)CSc1nnc(-c2cccnc2)n1Cc1ccccc1 was read as Cav32 inh 0.193, PostGolgi yeast -5.0, D1 allo mod -0.428, PostGolgi ctrl 4.3, hDAT+cocaine -0.459 and PLAP activator 0.9.
Screening CCC1Cc2c(nc3c4c(nc(N5CCOCC5)c(C#N)c24)NC(C)=N3)O1 (stereo not drawn) returned D1 allo mod 4.19*.
For NC(=O)CSc1nnc(Cc2cccs2)n1C1CCCCC1 the results were Cav32 inh 1.1, PostGolgi yeast -0.8, PostGolgi ctrl 1.1, hDAT+cocaine -1.42 and PLAP activator 0.9.
COc1ccc(-n2nc3cc(C)c(NC(=O)CC(C)C)cc3n2)cc1 was read as Cav32 inh -0.588, PostGolgi yeast -1.1, PostGolgi ctrl -0.4, hDAT+cocaine -0.601 and PLAP activator 0.8.
Screening CCCCn1nnc(NC(=O)CC23CC4CC(CC(C4)C2)C3)n1 returned Cav32 inh -0.617, PostGolgi yeast 7.8, D1 allo mod 0.787, PostGolgi ctrl 11.7, hDAT+cocaine 1.35 and PLAP activator 1.
`CCOC(=O)C(Sc1n[nH]c(N)n1)c1ccccc1` (stereo not drawn) gave Cav32 inh -0.0141, PostGolgi yeast -1.0, PostGolgi ctrl 0.0, hDAT+cocaine 0.0395 and PLAP activator 1.3.
`CCOC(=O)c1cc(-c2ccccc2)nc2c1c(C)nn2-c1ccccn1` gave Cav32 inh -1.66, PostGolgi yeast -3.4, PostGolgi ctrl 41.7*, hDAT+cocaine 1.02 and PLAP activator 1.5.
For COc1ccc(S(=O)(=O)N2CCCN(CCC(=O)Nc3cccc(C(F)(F)F)c3)CC2)cc1 the results were Cav32 inh -4.59*, PostGolgi yeast -5.4, D1 allo mod -0.559, PostGolgi ctrl 10.3, hDAT+cocaine 0.171 and PLAP activator 1.3.
For O=C(CSCc1ccccc1Cl)Nc1ccc2c(c1)OCCO2 the results were Cav32 inh -1.37, PostGolgi yeast -9.0, PostGolgi ctrl 1.6, hDAT+cocaine 0.902 and PLAP activator 0.7.
For Cc1c(NC(=O)C(C)NCC2CCCO2)c(=O)n(-c2ccccc2)n1C (stereo not drawn) the results were Cav32 inh 0.198, PostGolgi yeast -4.1, PostGolgi ctrl 5.4, hDAT+cocaine -0.572 and PLAP activator 1.1.
`N#Cc1cc2c(nc1SCc1cccnc1)CCC2` gave Cav32 inh 0.438, PostGolgi yeast 6.5, D1 allo mod 2.02, PostGolgi ctrl 3.8, hDAT+cocaine -0.142 and PLAP activator 0.8.
For CC(=O)c1ccc(-c2cc([C@H]3[C@H]4C=CC[C@@H](C)[C@@H]4C(=O)N3Cc3ccccc3)ccc2F)cc1 the results were Cav32 inh -2.36 and hDAT+cocaine -0.0901.
`CCc1c(C)[nH]c2nc3ccccc3n2c1=O` gave Cav32 inh 0.367, PostGolgi yeast -1.9, PostGolgi ctrl 12.3, hDAT+cocaine -0.00709 and PLAP activator 2.3*.
Screening O=C(Cc1ccccc1F)Nc1nc(-c2cccs2)cs1 returned Cav32 inh -9.64*, PostGolgi yeast 9.6, D1 allo mod 0.307, PostGolgi ctrl 5.6, hDAT+cocaine 3.35* and PLAP activator 0.9.
For CCCCOC(=O)n1c(=O)oc2cc(S(=O)(=O)N3CCCCC3)ccc21 the results were Cav32 inh -4.81*, PostGolgi yeast -13.0, D1 allo mod -1.09, PostGolgi ctrl 7.0, hDAT+cocaine 1.24 and PLAP activator 1.3.
